Measurements from PubChem BioAssay.
For some assays here: Potency and affinity values are given separately. Active and inactive are the calls of the source. Where a call stands in place of a potency, no number is given. Unless noted, no rule for the calls is given here.

How the values were obtained:
[1] = antimalarial activity against Dd2 strain (AID 2302;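 active = growth inhibition above 50% at the single 2 µM test dose, taken to imply half-maximal potency below 2 µM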); conditions: P. falciparum Dd2 in RBCs, LDH growth readout, 72 h; at 2 µM; hits give high values
[2] = human hepatoma cell viability loss – ATP luminescence, cytotoxicity control for P. falciparum antimalarial project, primary screen (AID 2303;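 active = inhibition above 50%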); conditions: HepG2 viability, 24-48 h, at 10 µM, hits give high values
[3] = biological target: L-lactate dehydrogenase (Plasmodium falciparum (isolate CDC / Honduras)) (UniProt Q27743); assay: PfLDH activity inhibition – cell lysate, 3D7 strain, counter-screen for P. falciparum growth inhibition project (AID 2304); conditions: P. falciparum 3D7 crude extract, LDH APAD/NBT absorbance; at 2 µM; hits give high values
Sequence of L-lactate dehydrogenase (Plasmodium falciparum (isolate CDC / Honduras)) (Q27743 whole entry, looked up): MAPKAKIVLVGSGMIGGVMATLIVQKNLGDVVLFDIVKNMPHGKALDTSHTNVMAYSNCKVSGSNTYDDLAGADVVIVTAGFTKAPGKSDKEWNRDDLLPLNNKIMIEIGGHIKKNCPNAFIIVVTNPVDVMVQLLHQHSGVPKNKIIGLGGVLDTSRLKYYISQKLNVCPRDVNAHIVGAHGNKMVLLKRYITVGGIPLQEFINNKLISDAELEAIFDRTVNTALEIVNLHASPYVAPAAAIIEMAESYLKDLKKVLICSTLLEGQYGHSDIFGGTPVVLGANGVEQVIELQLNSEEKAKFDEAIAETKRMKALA

[4] = inhibition of 3D7 malaria parasite growth – strain 3D7 (AID 2306); conditions: P. falciparum 3D7 erythrocytic growth, LDH absorbance, 72 h; at 2 µM; hits give high values
[5] = biological target: Calcium-dependent protein kinase 1 (Plasmodium falciparum (isolate 3D7)) (UniProt P62344); assay: PfCDPK1 kinase inhibitors, biochemical, TCAMS library (AID 1159585; cut-off not given, nearly all actives have IC50 up to about 0.98 µM;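 also: inhibitors leave more ATP so luminescence rises with inhibition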); conditions: recombinant PfCDPK1, Kinase-Glo ATP depletion luminescence
Sequence of Calcium-dependent protein kinase 1 (Plasmodium falciparum (isolate 3D7)) (P62344 whole entry, looked up): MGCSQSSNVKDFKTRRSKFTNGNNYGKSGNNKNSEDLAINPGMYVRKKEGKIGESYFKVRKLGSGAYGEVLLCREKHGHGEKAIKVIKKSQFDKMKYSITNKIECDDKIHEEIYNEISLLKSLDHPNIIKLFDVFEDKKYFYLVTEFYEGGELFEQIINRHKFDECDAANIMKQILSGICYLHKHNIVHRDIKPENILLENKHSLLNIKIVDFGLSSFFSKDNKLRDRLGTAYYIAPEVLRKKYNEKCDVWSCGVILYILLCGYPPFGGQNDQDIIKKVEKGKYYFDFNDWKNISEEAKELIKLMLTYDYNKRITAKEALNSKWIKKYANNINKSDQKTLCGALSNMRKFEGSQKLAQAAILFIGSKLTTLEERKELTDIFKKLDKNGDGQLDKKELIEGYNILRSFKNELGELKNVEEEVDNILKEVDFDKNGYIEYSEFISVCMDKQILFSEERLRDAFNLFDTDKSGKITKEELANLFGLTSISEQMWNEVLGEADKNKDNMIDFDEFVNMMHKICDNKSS

[6] = biological target: Plasmodium falciparum protein kinase 6 (PK6, PF3D7_1337100) (UniProt Q8IDW1); assay: PfPK6 kinase inhibitors, biochemical, TCAMS library (AID 1159586); conditions: recombinant PfPK6, Kinase-Glo ATP depletion luminescence
Sequence of Plasmodium falciparum protein kinase 6 (PK6, PF3D7_1337100) (Q8IDW1 1-305): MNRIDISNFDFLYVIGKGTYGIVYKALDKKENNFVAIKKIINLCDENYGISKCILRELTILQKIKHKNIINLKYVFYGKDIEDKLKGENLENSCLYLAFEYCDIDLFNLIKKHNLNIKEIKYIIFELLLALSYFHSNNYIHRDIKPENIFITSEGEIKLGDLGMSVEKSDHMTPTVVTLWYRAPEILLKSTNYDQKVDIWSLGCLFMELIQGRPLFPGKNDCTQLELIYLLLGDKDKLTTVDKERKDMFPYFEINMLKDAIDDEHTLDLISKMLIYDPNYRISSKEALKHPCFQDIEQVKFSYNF

[7] = biological target: Protein kinase 7 (PK7), Plasmodium falciparum 3D7 (PF3D7_0213400) (UniProt Q7YTF7); assay: inhibition of Plasmodium PK7 catalytic activity – biochemical, TCAMS antimalarial set, Kinase-Glo luminescence (AID 1159587); conditions: recombinant PfPK7, Kinase-Glo ATP depletion luminescence
Sequence of Protein kinase 7 (PK7), Plasmodium falciparum 3D7 (PF3D7_0213400) (Q7YTF7 1-343): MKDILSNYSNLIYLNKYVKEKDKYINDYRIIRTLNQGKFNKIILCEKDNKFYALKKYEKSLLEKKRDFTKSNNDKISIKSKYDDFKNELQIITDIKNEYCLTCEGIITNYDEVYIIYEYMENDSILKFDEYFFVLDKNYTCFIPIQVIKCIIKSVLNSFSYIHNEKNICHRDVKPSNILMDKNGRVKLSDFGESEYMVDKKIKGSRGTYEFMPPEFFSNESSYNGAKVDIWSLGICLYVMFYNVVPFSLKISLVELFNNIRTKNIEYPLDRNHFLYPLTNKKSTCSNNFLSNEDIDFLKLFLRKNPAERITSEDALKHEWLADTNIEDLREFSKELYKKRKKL

[8] = biological target: Calcium-dependent protein kinase 4 (Plasmodium falciparum (isolate 3D7)) (UniProt Q8IBS5); assay: PfCDPK4 kinase inhibitors, biochemical, TCAMS library (AID 1159588; cut-off not given, nearly all actives have IC50 up to about 0.91 µM); conditions: recombinant PfCDPK4, Kinase-Glo ATP depletion luminescence
Sequence of Calcium-dependent protein kinase 4 (Plasmodium falciparum (isolate 3D7)) (Q8IBS5 whole entry, looked up): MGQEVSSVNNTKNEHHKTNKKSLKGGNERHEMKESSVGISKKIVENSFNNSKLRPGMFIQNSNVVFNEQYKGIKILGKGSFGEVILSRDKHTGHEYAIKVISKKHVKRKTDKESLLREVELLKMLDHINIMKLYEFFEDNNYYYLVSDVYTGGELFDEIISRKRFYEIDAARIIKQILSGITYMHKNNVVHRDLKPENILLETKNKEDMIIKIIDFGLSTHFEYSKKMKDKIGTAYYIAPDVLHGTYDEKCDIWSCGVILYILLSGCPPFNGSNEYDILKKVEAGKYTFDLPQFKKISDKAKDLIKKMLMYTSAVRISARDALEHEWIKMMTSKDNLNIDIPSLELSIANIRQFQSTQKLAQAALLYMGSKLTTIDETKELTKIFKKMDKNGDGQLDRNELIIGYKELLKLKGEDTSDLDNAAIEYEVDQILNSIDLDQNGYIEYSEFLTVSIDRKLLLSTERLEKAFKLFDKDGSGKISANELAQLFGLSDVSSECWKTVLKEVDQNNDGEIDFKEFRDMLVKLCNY

| Structure (SMILES) | growth inhibition [1] | inhibition [2] | inhibition [3] | growth inhibition [4] | outcome [5] | outcome [6] | outcome [7] | outcome [8] |
| --- | --- | --- | --- | --- | --- | --- | --- | --- |
| N=C(N)c1cccc(OCCCOc2cccc(NC(=O)Nc3ccc([N+](=O)[O-])cc3)c2)c1 | 22% (inactive) | 16% (inactive) | 3% (inactive) | 98% (active) | inactive | inactive | inactive | inactive |
| FC(F)(F)c1ccc2nc(-c3ccc(-c4cccc(CN5CCN(CCN6CCOCC6)CC5)c4)cc3)[nH]c2c1 | 77% (active) | 47% (inactive) | -6% (inactive) | 98% (active) | inactive | inactive | inactive | inactive |
| Cc1c(C(=O)NCc2ccncc2)sc2nc(-c3cccc([N+](=O)[O-])c3)cn12 | 29% (inactive) | 18% (inactive) | -2% (inactive) | 97% (active) | inactive | inactive | inactive | inactive |
| Cc1cc(N2CCCN(C)CC2)nc(Nc2ccc(Cl)cc2)n1 | 11% (inactive) | 8% (inactive) | 1% (inactive) | 96% (active) | inactive | inactive | inactive | inactive |
| c1ccc(Oc2ccc(Nc3ccnc(Nc4ccc(CN5CCOCC5)cc4)n3)cc2)cc1 | 38% (inactive) | 46% (inactive) | -4% (inactive) | 92% (active) | inactive | inactive | inactive | inactive |
| COc1ccc(C(=O)CCC(=O)N(Cc2ccc(-c3ccc(CNCCc4ccc(S(C)(=O)=O)cc4)cn3)cc2)C2C[C@@H]3CC[C@H]2C3)cc1F (stereo not given in full) | 34% (inactive) | 5% (inactive) | 0% (inactive) | 97% (active) | inactive | inactive | inactive | inactive |
| CCOc1cc2ncnc(Nc3ccc(OCc4ccccc4Br)c(OC)c3)c2cc1OCC | 82% (active) | 1% (inactive) | 1% (inactive) | 100% (active) | inactive | inactive | inactive | inactive |
| CCOc1ccc(Cc2c(C)nc3nc(N)nc(N)c3c2C)cc1 | 7% (inactive) | 63% (active) | 0% (inactive) | 91% (active) | inactive | inactive | inactive | inactive |
| Cc1cc(NN=Cc2ccccc2[N+](=O)[O-])c2ccccc2n1 | 100% (active) | 10% (inactive) | -2% (inactive) | 100% (active) | inactive | inactive | inactive | inactive |
| CCOC(=O)c1[nH]c(-c2cccnc2)nc1NC(=S)NCc1ccccc1 | 100% (active) | 10% (inactive) | 1% (inactive) | 101% (active) | inactive | inactive | inactive | inactive |
| CCOc1ccc(NC(=O)c2cn3nc(-c4ccc(OCC)cc4)cc3nc2C2CCNCC2)cc1 | 39% (inactive) | 36% (inactive) | -11% (inactive) | 102% (active) | inactive | inactive | inactive | inactive |
| Cc1ccc(-c2ccn(Cc3cccc(OCc4ccccc4)c3)n2)cn1 (tested in a mixture with another compound) | 64% (active) | -4% (inactive) | 0% (inactive) | 82% (active) | inactive | inactive | inactive | inactive |
| Cc1cc(-c2ccc(CNC3Cc4ccccc4C3)cc2)ccc1S(=O)(=O)NCCN1CCCC1 | 73% (active) | 99% (active) | 0% (inactive) | 101% (active) | inactive | inactive | inactive | inactive |
| NC1CCN(Cc2ccc(-c3ccc(-c4nc5ccc(F)cc5[nH]4)s3)cc2)C1 (stereo not given) | 98% (active) | 32% (inactive) | 3% (inactive) | 100% (active) | inactive | inactive | inactive | inactive |
| Cc1cccc2[nH]c(-c3cccc(-c4cccc(NC(=O)c5cnc[nH]5)c4)c3)nc12 | 91% (active) | 2% (inactive) | 0% (inactive) | 100% (active) | inactive | inactive | inactive | inactive |
| COc1ccc2c(NN=Cc3cccc(C)n3)ccnc2c1 | 51% (active) | -12% (inactive) | 3% (inactive) | 96% (active) | inactive | inactive | inactive | inactive |
| NC(=O)c1cccc(C(=O)Nc2cccc(-c3csc(-c4nc5ccccc5[nH]4)c3)c2)c1 | 92% (active) | 16% (inactive) | 0% (inactive) | 101% (active) | inactive | inactive | inactive | inactive |
| CCC(C)CN1CCN(c2ccc(NC(=O)c3cccs3)cc2)CC1C (stereo not given) | 94% (active) | -3% (inactive) | 1% (inactive) | 94% (active) | inactive | inactive | inactive | inactive |
| CC(C)CCN1CCC(Oc2ccc(NC(=O)c3ccco3)cc2Cl)CC1 | 93% (active) | 1% (inactive) | 3% (inactive) | 95% (active) | inactive | inactive | inactive | inactive |
| c1cc(CNC2CCCC2)cc(-c2ccc(CNc3ccc4ncccc4c3)cc2)c1 | 24% (inactive) | 32% (inactive) | -9% (inactive) | 98% (active) | inactive | inactive | inactive | inactive |

| Structure (SMILES) | growth inhibition [1] | inhibition [2] | inhibition [3] | growth inhibition [4] | outcome [5] | outcome [6] | outcome [7] | outcome [8] |
| --- | --- | --- | --- | --- | --- | --- | --- | --- |
| Cc1ccc(-c2ccn(Cc3ccc(OCc4ccccc4)cc3)n2)cn1 (tested in a mixture with another compound) | 92% (active) | 1% (inactive) | -3% (inactive) | 93% (active) | inactive | inactive | inactive | inactive |
| CN(C)C(CNC(=O)c1cc(-c2ccncc2)c(-c2ccc(Cl)c(O)c2)o1)c1ccccc1 (stereo not given) | 28% (inactive) | 28% (inactive) | 0% (inactive) | 91% (active) | inactive | inactive | inactive | inactive |
| CC(C)CN1CCN(c2nc(C#N)c3c(c2C(=S)NC2CCCCC2)CC(C)(C)OC3)CC1 | 99% (active) | -4% (inactive) | -2% (inactive) | 101% (active) | inactive | inactive | inactive | inactive |
| CCCCCCn1c(Sc2ccc(C#N)c([N+](=O)[O-])c2)nnc1-c1cccs1 | 60% (active) | 26% (inactive) | -4% (inactive) | 97% (active) | inactive | inactive | inactive | inactive |
| N=c1n(CCN2CCCC2)c2ccccc2n1CC(O)c1ccc(Cl)c(Cl)c1 (stereo not given) | 6% (inactive) | 36% (inactive) | 5% (inactive) | 100% (active) | inactive | inactive | inactive | inactive |
| COc1cccc(C(=O)Nc2nc3c(s2)CCN(Cc2ccccc2N2CCNCC2)CC3)c1 | 11% (inactive) | 7% (inactive) | -6% (inactive) | 89% (active) | inactive | inactive | inactive | inactive |
| Cc1cc(NN=CC=Cc2ccccc2)c2ccc(F)cc2n1 | 30% (inactive) | 14% (inactive) | -3% (inactive) | 100% (active) | inactive | inactive | inactive | inactive |
| CCCCN(CCCC)CCNC(=O)c1ccc(-c2nc3ccc(Cl)cc3[nH]2)c(OCC)c1 | 80% (active) | 0% (inactive) | 9% (inactive) | 101% (active) | inactive | inactive | inactive | inactive |
| COC(=O)c1ccc2nc(-c3cc(-c4cccc(-c5ccccc5)c4)cnc3N)[nH]c2c1 | 61% (active) | 25% (inactive) | 5% (inactive) | 101% (active) | inactive | inactive | inactive | inactive |
| O=c1[nH]c2c(c(O)c1[N+](=O)[O-])CCC2 | 1% (inactive) | 9% (inactive) | -5% (inactive) | 97% (active) | inactive | inactive | inactive | inactive |
| O=S(=O)(Nc1cccc(F)c1CNCc1ccccn1)c1ccc(Cl)c(Cl)c1 | 34% (inactive) | 45% (inactive) | -5% (inactive) | 92% (active) | inactive | inactive | inactive | inactive |
| CC(C)(C)COc1ccc2c(N)n[nH]c2c1 | 8% (inactive) | 31% (inactive) | 4% (inactive) | 90% (active) | inactive | inactive | inactive | inactive |
| CN(C)CCCc1cc2c(cc1Cl)CCN2C(=O)Nc1ccc(-c2ccncc2)c2ccccc12 | -2% (inactive) | 4% (inactive) | -2% (inactive) | 94% (active) | inactive | inactive | inactive | inactive |
| CN1CCN(c2ccnc3ccc(NC(=O)Nc4ccc(-c5ccncc5)c(C(F)(F)F)c4)cc23)CC1 | 99% (active) | 12% (inactive) | 6% (inactive) | 99% (active) | inactive | inactive | inactive | inactive |
| CCOC(=O)C1=C(C)NC(C)=C(C(=O)OCC)C1(C(=O)OCc1ccccc1)c1cccc(C(F)(F)F)c1 | 60% (active) | -17% (inactive) | 5% (inactive) | 88% (active) | inactive | inactive | inactive | inactive |
| COc1ccc(CC(C)CON2C(N)=NC(N)=NC2(C)C)cc1 (stereo not given) | 96% (active) | 59% (active) | -9% (inactive) | 94% (active) | inactive | inactive | inactive | inactive |
| COc1ccc(Cn2ccc3c4c(N)nc(N)nc4ccc32)cc1 | 93% (active) | 90% (active) | 7% (inactive) | 101% (active) | inactive | inactive | inactive | inactive |
| O=C(O)Cc1ccc(-c2c[nH]c3ncc(-c4cccc5ncccc45)cc23)cc1 | 0% (inactive) | 7% (inactive) | 1% (inactive) | 95% (active) | inactive | inactive | inactive | inactive |
| CCCCCCCCS(=O)(=O)NCCCC1CCN(CCCCCNC(=O)C=Cc2ccc(Cl)c(Cl)c2)CC1 | 26% (inactive) | 100% (active) | 6% (inactive) | 91% (active) | inactive | inactive | inactive | inactive |
| O=C(Nc1ccc(Cl)c(Cl)c1)Nc1ccc2nccc(N3CCN(Cc4ccccc4)CC3)c2c1 | 100% (active) | 31% (inactive) | 1% (inactive) | 101% (active) | inactive | inactive | inactive | inactive |
